# Assay results taken from the supplement of paper PMC10338343.
# ± gives the standard deviation.
# System: MILI (PIWIL2) piRISC loaded with L1MC piRNA (26 nt)
# Assay: pre-steady-state target cleavage rate (min^-1); guide: L1MC piRNA 5'p-UAACUAAAUACUAUGCAAGCUGUAGG; MIWI and MILI are mouse PIWI proteins and EfPiwi is from a freshwater sponge; tags in brackets are library labels; higher = faster piRNA-guided slicing of the target
# Conditions: auxiliary factor: 500 nM mouse GTSF1
# In short: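 Active affinity-purified piRISC (1 nM) loaded with one synthetic guide was mixed with a transcribed, DNA-blocked target RNA library (0.1 nM), with or without 500 nM GTSF1 partner protein, in HEPES–potassium acetate buffer at 33 °C for 0–8 or 0–960 min. Uncleaved targets were sequenced, normalised to depth and to weakly complementary targets, and pooled across three trials, with k3 capped at 0.0001 min^-1. The pre-steady-state cleavage rate was determined with a burst-and-steady-state fit.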
row,Sequence,pre-steady-state target cleavage rate
1,UCCUGCUACAGCUUGCAUAGUAUUUAGUCA,0.202 ± 0.033
2,UCCUGGAUCAGAUUGCAUAGUAUUUAGUUA,0.205 ± 0.013
3,UCCUGCUACAGCUUGCAUAGUGAUUUAGUUA,0.0204 ± 0.0094
4,UCCUCCUACGCUUGCAUAGUAUUUAGUUA,0.301 ± 0.013
5,UCCUGGAACAGCUUUCAUAGUAUUUAGUUA,0.197 ± 0.021
6,UCCUGCUACAGCUUGCUUAGUAAUUAGUUA,0.18 ± 0.018
7,UCCUGCAACAGCUAGCAUAGUAUUUAGUUA,0.289 ± 0.02
8,UCCUGGAACAGCUUGGCAUAGUAUUUAGUUA,0.48 ± 0.097
9,UCCUCCUACAGGAUGCAUAGUAUUUAGUUA,0.273 ± 0.013
10,UCCUGGAUGUCCUUGUAUAGUAUUUAGUUA,0.119 ± 0.018
11,UCCUCCUACAGCUUGCAUAGUUAUUUAGUUA,0.0152 ± 0.0067
12,UCCUCCUACUGCUUGCAUAGUAAUUAGUUA,0.2 ± 0.014
13,UCCUGCUACAGCAUGCUUAGUAUUUAGUUA,0.255 ± 0.017
14,UCCUGCUACAGCUUGCAUAGUAUUUAUGUUA,0.182 ± 0.023
15,UCCUCCUACAGCUUGCAUAGUAUUUGAGUUA,0.199 ± 0.028
16,UCCUGGUACAGCAUGCAUAGUAUUAAGUUA,0.292 ± 0.06
17,UCCUCCUACAGCUUGCAUAGUACUUAGUUA,0.277 ± 0.018
18,UCCUCCUAGAGCUUGCAUAGUAUUUAGUUA,0.232 ± 0.019
19,UCCUGGUUCAGCUUGCAAAGUAUUUAGUUA,0.137 ± 0.018
20,UCCUGGUACAGCUUGCAUAGUAGUUUAGUUA,0.217 ± 0.028

row,Sequence,pre-steady-state target cleavage rate
1,UCCUGCUACAGCAUGCAUUGUAUUUAGUUA,0.213 ± 0.02
2,UCCUCCUCACAGCUUGCAUAGUAUUUAGUUA,0.369 ± 0.021
3,UCCUGCAACAGCUUGCAUAGUAAUUAGUUA,0.34 ± 0.025
4,UCCUCCUACAACUUGCAUAGUAUUUAGUUA,0.266 ± 0.019
5,UCCUGGAUGUCCUUGCAUAGUAUUUAUUUA,0.0674 ± 0.018
6,UCCUGCUACAGCAAGCAUAGUAUUUAGUUA,0.325 ± 0.022
7,UCCUGGAUGUGCUUACAUAGUAUUUAGUUA,0.122 ± 0.015
8,UCCUGGAUCAGCUUGCAUAGUAUUGUAGUUA,0.176 ± 0.018
9,UCCUGGAUCAGCUUGCAUCGUAUUUAGUUA,0.0942 ± 0.012
10,UCCUCCUACAGACUUGCAUAGUAUUUAGUUA,0.253 ± 0.02
11,UCCUGCUACAGCUUGCAUUGUAUUUACUUA,0.12 ± 0.025
12,UCCUGGAACAGGUUGCAUAGUAUUAAGUUA,0.213 ± 0.023
13,UCCUGGAUCACCUUGCAAAGUAUUUAGUUA,0.0687 ± 0.012
14,UCCUGGUACAGCUAGGAUAGUAUUUAGUUA,0.191 ± 0.026
15,UCCUGCUUCAGCUAGCAUAGUAUUUAGUUA,0.322 ± 0.02
16,UCCUGGAUGUGCUUGCAUAGUGUUUAGUUA,0.0653 ± 0.013
17,UCCUGGAACAGCUUGCUUAGUAUUUUGUUA,0.167 ± 0.025
18,UCCUGGAACAGCUUGCAUAGUAUCUAGUUA,0.213 ± 0.03
19,UCCUCCUACAGCUUGUAUAGUAUUUAGUUA,0.305 ± 0.018
20,UCCUCCUAGAGCUUGCUUAGUAUUUAGUUA,0.261 ± 0.014
